Data taken from PubChem BioAssay AID1053174 (Broad Institute, 2014).
The whole screen tested about 1,500 compounds, of which about 140 (9.3%) were called active. Only a sample is shown. Unmarked numbers belong to inactive results. How the calls were made is not given here.

Test: AlphaScreen signal interference with preloaded methylated product, dose response, artefact control for NSD2 inhibitor project, biochemical, cherry-picked samples (AID 1053174);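 on activity change, negative = signal loss: 0% = median of neutral control wells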
Conditions: AlphaScreen artifact counterscreen, preloaded methylated H4 peptide; series mostly up to 10 µM; activity change, negative = signal loss: at the top concentration

| Structure (SMILES) | activity change, negative = signal loss | AC35 |
| --- | --- | --- |
| COc1cc(C(=O)Nn2c(O)c(C3=c4ccccc4=NC3=O)sc2=S)ccc1O | -2.75% |  |
| O=C(/C=C/c1ccc(Cl)cc1Cl)NCc1ccco1 | -1.78% |  |
| NC1=CC(=O)C(=O)c2cccnc21 | -4.08% |  |
| Cc1ccc(C(=O)Cn2cc([N+](=O)[O-])nc2C)cc1 | 3.46% |  |
| CCOc1cc(/C=C/C(=O)OCC(=O)NCCN2C(=O)CSC2=O)ccc1OCC(C)C | -3.73% |  |
| Cc1sc2ncnc(SCC(=O)Nc3ccc(CN4CCCC4)cc3)c2c1C | -3.43% |  |
| C=CCNCCCCOc1ccccc1 | -2.37% |  |
| O=C(Cn1cc(C(F)(F)F)ccc1=O)Nc1ccc2c(c1)OCCO2 | -1.84% |  |
| CCN(CC)CCOc1ccc2c(c1)C(=NNC(=O)c1ccccn1)c1cc(OCCN(CC)CC)ccc1-2 | -19.1% |  |
| CCOC(=O)c1c(C)[nH]c(C(=O)NCCN2CCOCC2)c1C | -4.69% |  |
| Cc1ccccc1-n1nc(C)c2c1N=C1C(Cl)=CC(Cl)=CN1C2c1ccc(C(=O)O)cc1 (stereo unspecified) | -5.91% |  |
| C(=N/Nc1cc(N2CCOCC2)nc(N2CCOCC2)n1)/c1ccccc1 | -3.4% |  |
| COc1ccc(NC(=O)C2Cc3c(-c4ccc(Cl)cc4)ccnc3O2)cc1 (stereo unspecified) | 3.24% |  |
| O=c1[nH]c(CN2CCOCC2)nc2cc(Cl)ccc12 | -0.282% |  |
| COc1ccccc1N(C)S(=O)(=O)c1ccc(C(=O)NC2CCCCCC2)cc1 | -2.33% |  |
| CCN(CC)CCCC(C)n1c2nc(=O)[nH]c(=O)c-2nc2cc(Cl)ccc21 (stereo unspecified) | -0.97% |  |
| Cc1cc(=O)[nH]c(N/N=C/c2c(C)nn(-c3ccccc3Cl)c2Cl)n1 | -5.79% |  |
| O=C1Nc2cc(C(=O)N3CCC(N4CCCCC4)CC3)ccc2S/C1=C\c1ccccc1 | -9.24% |  |
| CCC1=[N+]([O-])C(C)(/C(C)=N\O)N(O)C1(C)C (stereo unspecified) | -1.82% |  |
| COC(=O)[C@H](Cc1ccccc1)NC(=O)Nc1ccc(S(N)(=O)=O)cc1 | -3.74% |  |
| Clc1ccc(C2=CSC3=Nc4cccc5cccc(c45)N23)cc1 | -4.57% |  |
| O=[N+]([O-])c1ccccc1Nc1ccc(O)cc1 | -22.6% |  |

| Structure (SMILES) | activity change, negative = signal loss | AC35 |
| --- | --- | --- |
| Cc1c(CC(=O)N2CCN(C(=O)C3COc4ccccc4O3)CC2)c(=O)oc2c(O)c(O)ccc12 (stereo unspecified) | -19.2% |  |
| O=C(NNC(=O)c1ccc(Cl)nc1)c1ccc(Br)cc1 | 1.02% |  |
| Cc1[nH][nH]c(=O)c1C(c1ccc(-c2ccc(Cl)cc2)o1)c1c(C)[nH][nH]c1=O | -6.16% |  |
| O=C(CNC(=O)c1ccccc1)Oc1ccc([N+](=O)[O-])cc1 | -0.899% |  |
| CC1CCN(CCC(=O)Nc2ccccc2)CC1 | -3.77% |  |
| CS(=O)(=O)N(CC(=O)NCc1ccco1)c1ccc2c(c1)OCO2 | -6.79% |  |
| Cc1[nH][nH]c(=O)c1C(c1ccc2c(c1)OCO2)c1c(C)[nH][nH]c1=O | -7.25% |  |
| CCOC(=O)c1nnn(-c2nonc2OC)c1-c1ccccc1 | -3.01% |  |
| CCN(CC)CCCNC(=O)c1cc(-c2cccc(Cl)c2)on1 | -3.33% |  |
| O=C(CN1C(=O)c2ccc([N+](=O)[O-])cc2C1=O)Nc1nnc(C2CC2)s1 | 3.62% |  |
| COC(=O)c1nc(NC(=O)c2ccccc2)n[nH]1 | -0.64% |  |
| COCC(C)n1c(SCC(=O)NC2CCCCC2C)nc2ccccc2c1=O (stereo unspecified) | -4.78% |  |
| Cc1ccc(S(=O)(=O)/N=C2\C=C(NS(=O)(=O)c3ccc(C)cc3)C(=O)c3ccccc32)cc1 |  | 9.17 µM (active) |
| COc1ccc(OC)c(-c2csc(-c3cccs3)n2)c1 | -2% |  |
| Cc1cccc(OCCC(=O)Nc2ccccc2C(N)=O)c1 | -6.47% |  |
| CC(C)(C)CC(=O)Nc1nnc(SCC(=O)NCc2cccs2)s1 | -0.29% |  |
| C/C(=N/NC(=O)CCc1ccccc1)c1ccco1 | 1.24% |  |
| CC(=O)c1cc(-c2ccccc2)n(CC(=O)NC2CCCCC2)c1C | -3.2% |  |
| COC(=O)CCCCC1=CCC2C(=O)C=C(O)C2C1 (stereo unspecified) | -3.31% |  |
| Cc1ccc(-c2ccc(/C=N/NC(=O)CN3CCOCC3)o2)cc1[N+](=O)[O-] | -5.05% |  |
| COc1ccc(S(=O)(=O)N2CCCC(C(=O)NCCCn3ccnc3)C2)cc1OC (stereo unspecified) | -0.456% |  |
| CCOC(=O)c1c(C)[nH]c2c1-c1ccccc1C(=O)C2=O | -0.086% |  |

| Structure (SMILES) | activity change, negative = signal loss | AC35 |
| --- | --- | --- |
| CN(C(=O)CN1C(=O)S/C(=C\c2ccccc2F)C1=O)C1CCS(=O)(=O)C1 (stereo unspecified) | -3.69% |  |
| CCNC(=O)C1(C)CCCN(C(=O)c2ccc3ccccc3n2)C1 (stereo unspecified) | -5.17% |  |
| C=CCc1cccc2cc(C(=O)Nc3ccc(NC(C)=O)cc3)c(=O)oc12 | -3.44% |  |
| Cc1ccc(S(=O)(=O)N(C)C)cc1NC(=O)/C=C/c1cccs1 | -7.91% |  |
| O=C(NCc1ccco1)c1nc(-c2ccccc2)n(-c2ccccc2)n1 | -0.34% |  |
| COc1ccc(NC(=O)Cn2nnc(C(=O)NCCc3ccc(OC)c(OC)c3)c2N)cc1 | -5.08% |  |
| Oc1ccc(CNc2ccccc2O)cc1 | -4.59% |  |
| Cc1[nH]n(-c2ccccc2)c(=O)c1N=Nc1ccccc1C(=O)N1CCCCC1 | -13.8% |  |
| O=C(CSc1nnc(-c2ccccc2O)o1)NC1CCCCC1 | -3.17% |  |
| CCN(CC)S(=O)(=O)c1ccc(N2CCN(C)CC2)c(NC(=O)Nc2ccccc2F)c1 | -5.39% |  |
| O=C1C=CC(=O)N1c1ccc(N2CCCCC2)cc1 | 0.066% |  |
| O=C1C(Cl)=C(Oc2ccccc2)C(=O)c2ccccc21 | -1.11% |  |
| Cc1ccnc(N2CCC(C(=O)NC3CCCCCC3)CC2)n1 | 1.89% |  |
| CCN1CCCC1CNc1ncnc2c1[nH]c1ccc(F)cc12 (stereo unspecified) | -7.31% |  |
| N#Cc1ccc(CSc2ncccn2)cc1 | -5.04% |  |
| Cc1ccc(/C=N/NC(=O)c2cc3ccccc3cc2O)o1 | 0.575% |  |
| Cn1ncc2c(Nc3cccc4ccccc34)ncnc21 | -0.685% |  |
| O=c1ccc2c(-c3ccccc3S(=O)(=O)O)c3ccc(O)c(O)c3oc-2c1O |  | 0.557 µM (active) |
| CCOc1ccc(C(CC(=O)O)NC(=O)C23CC4CC(CC(C4)C2)C3)cc1OC (stereo unspecified) | 4.36% |  |
| C=CCn1c(=NC(=O)c2ccc(S(=O)(=O)N3CCCC3)cc2)sc2cc(NC(C)=O)ccc21 | -1.39% [at 5 µM] |  |
| CCOc1ccccc1Nc1nnc(SCc2ccc(C(=O)OC)o2)s1 | 6.37% |  |
| CC(=O)N(C1=C(Cl)C(=O)c2ccccc2C1=O)c1ccc(C(=O)O)cc1 | 1.35% |  |
